Screening results as filed in PubChem BioAssay.
PNC assembly inh: inhibitors of perinucleolar compartment assembly; AID 2417; 140,000 compounds, 3.1% hits; PC3M PTB-GFP, PNC prevalence imaging, 16 h; active compounds read low; activity change (PNC), negative = inhibition, % at 10 µM;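 active means readout at or below -70, meaning at least 70% loss of cells showing the perinucleolar compartment, a nuclear body marking cancer cells; inconclusive means readout between -30 and a set limit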
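Compounds are pinned in duplicate onto adhered PC3M cells stably expressing GFP-tagged PTB and incubated 16 h at 37 C. Cells are then fixed, nuclei stained with Hoechst, and PNC-positive cells counted.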
HttQ103 aggreg: reduces HttQ103-GFP aggregates in PC12 cells; PC12 HttQ103-GFP aggregates, Acumen cytometry, 40 h; Potency, µM (doses to about 46.1 µM), actives largely listed as inhibitors; 220,000 compounds, 1.1% hits; further: nearly all actives have a fitted effect of over 60% in size
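Steps: seed 1500 PC12 HTTQ103-GFP cells/well; add tebufenozide, 100 nM final; add compound titration; add ATPLite reagent; quantify GFP aggregates by laser scanning cytometry.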
HPGD inh: HPGD (human) dehydrogenase inhibition | purified HPGD, NADH fluorescence kinetic, PGE2 substrate | Potency, µM, most hits filed as inhibitors | 150,000 compounds, 4.3% hits; active means well fitted inhibition curve with a large enough effect, not every such curve was filed as active; inconclusive means small, poorly fitted or top-dose-only effect, or another doubt; inactive means no such curve, though single readings can be large or run the other way
Target sequence (P15428 whole entry, looked up): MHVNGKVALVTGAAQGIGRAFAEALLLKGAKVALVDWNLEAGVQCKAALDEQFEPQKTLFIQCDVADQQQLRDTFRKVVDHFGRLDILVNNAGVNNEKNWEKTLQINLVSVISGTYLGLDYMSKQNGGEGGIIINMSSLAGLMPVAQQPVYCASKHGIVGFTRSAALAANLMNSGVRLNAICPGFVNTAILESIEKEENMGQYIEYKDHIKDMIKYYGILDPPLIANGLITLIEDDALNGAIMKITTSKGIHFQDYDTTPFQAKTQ
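NADH formation kinetics: reaction with 30 uM PGE2 and 1 mM NAD+ (final), 20 nM enzyme, Tris-HCl pH 8 with Tween 20, after 15 min compound preincubation at room temperature. Fluorescence change, last versus first of five reads.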
HTT ATP protect: cytoprotection in Huntington HTT-Q103 PC12 cell model; PC12 HTT-Q103 induced, cytoprotection, ATP luminescence, 40 h; Potency, µM (series often up to 56.4 µM), most hits filed as activators; 230,000 compounds, 0.14% hits; AID 1471; further: nearly all actives have a fitted effect of over 45% in size
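PC12 cells with ecdysone-inducible HTT exon 1 Q103-GFP, induced with 100 nM tebufenozide and co-treated with library compounds in a dose series (1536-well, 1500 cells/well). Cytoprotection read as ATP content by ATPlite luminescence.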
GoLoco inh red: inhibitors of human Gai1-RGS12 GoLoco interaction (red fluorophore); Gai1:RGS12 GoLoco peptide FP, rhodamine, 10 min; Potency, µM (top dose mostly 61.6 µM), hits mostly inhibitors; P63096; AID 880; 230,000 compounds, 0.44% hits; active means well fitted inhibition curve with a large enough effect, not every such curve was filed as active; inactive means no such curve, though single readings can be large or run the other way; further: nearly all actives have a fitted effect of over 30% in size
Target sequence (P63096 whole entry, looked up): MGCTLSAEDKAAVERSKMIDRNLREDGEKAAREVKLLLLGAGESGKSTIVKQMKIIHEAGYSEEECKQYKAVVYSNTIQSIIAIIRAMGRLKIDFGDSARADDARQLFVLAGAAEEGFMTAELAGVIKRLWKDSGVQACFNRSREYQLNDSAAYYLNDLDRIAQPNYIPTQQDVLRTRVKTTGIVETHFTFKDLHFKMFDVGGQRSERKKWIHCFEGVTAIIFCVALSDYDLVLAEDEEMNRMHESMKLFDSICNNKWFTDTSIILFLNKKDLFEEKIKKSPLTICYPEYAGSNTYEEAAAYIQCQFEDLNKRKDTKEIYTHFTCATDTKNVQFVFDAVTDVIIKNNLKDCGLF
ALDH1A1 block: blocks purified human ALDH1A1 activity. Purified ALDH1A1, NADH fluorescence, propionaldehyde substrate. P00352. 220,000 compounds, 7.3% hits. Potency, µM (titrated, usually from 75.3 µM), most hits filed as inhibitors; active means well fitted inhibition curve with a large enough effect, not every such curve was filed as active; inconclusive means small, poorly fitted or top-dose-only effect, or another doubt; inactive means no such curve, though single readings can be large or run the other way
Large screens that a line does not name were inactive. Rows were chosen to be rich in hits. Some 11% of all compounds tested hit in one or more screens of this group. Unless noted, the call rests on the fitted dose curve; in most records, active means well fitted curve in the direction sought with a large enough effect; inconclusive means small, poorly fitted or top-dose-only effect, or another doubt; inactive means no such curve, though single readings can be large; an effect the other way counts as inactive or inconclusive.

CC1(C)Cc2c(C#N)c(SCC(=O)c3ccccc3)nc(N3CCOCC3)c2CO1	PNC assembly inh inconclusive, HPGD inh inconclusive
CC(C)CN(CCC(=O)O)CC(C)C	none
Cn1cccc1Cc1nnc(SCC(=O)N2CCCCCC2)n1CCc1ccccc1	ALDH1A1 block 25µM
C=C(C)C(O)/C=C/c1ccc(OC)cc1 (centres undefined)	ALDH1A1 block inconclusive (no result: PNC assembly inh, HttQ103 aggreg, HPGD inh, GoLoco inh red)
O=C(OC1CCOC1=O)c1cc(-c2cccs2)nc2ccccc12 (centres undefined)	ALDH1A1 block inconclusive (no result: PNC assembly inh, HPGD inh)
Cn1cc(Cl)c(C(=O)NNC(=S)NC2CCCCC2)n1	PNC assembly inh -109.0 (no result: HTT ATP protect)
O=C(/C=C/c1ccc(O)cc1)c1ccccc1O	HPGD inh inconclusive, ALDH1A1 block 20µM (no result: PNC assembly inh, HttQ103 aggreg)
CCOc1ccc(S(=O)(=O)N2CCCCC2)c2ccccc12	ALDH1A1 block 32µM
O=C(CSc1nnc(-c2ccco2)c(-c2ccco2)n1)Nc1ccccc1	HPGD inh 25µM, ALDH1A1 block 2µM
CCOC(=O)c1c(NC(=O)CSc2nnc(Cc3ccccc3)o2)sc(C)c1C	ALDH1A1 block 15.8µM
COc1cc(CC(=O)Nc2ccc(Cl)c(C(F)(F)F)c2)cc(OC)c1OC	HttQ103 aggreg 10µM
Cc1nn(-c2ccccc2)c2c1C1(C(=O)N(C(C)C)c3ccccc31)C(C#N)=C(N)O2 (centres undefined)	ALDH1A1 block 1.12µM
Nc1ccc(N2CCOCC2)c2nonc12	ALDH1A1 block 20µM (no result: PNC assembly inh, HPGD inh)
CCOC(=O)C1CCCN(C2CC(=O)N(c3ccc(NC(C)=O)cc3)C2=O)C1 (centres undefined)	ALDH1A1 block 32µM (no result: PNC assembly inh, HPGD inh)
S=C(c1ccc(-c2ccc(Cl)cc2Cl)o1)N1CCCC1	ALDH1A1 block 3.98µM (no result: PNC assembly inh, HPGD inh)
N=C(N)SCCN1CCCCC1	ALDH1A1 block inconclusive (no result: PNC assembly inh, HttQ103 aggreg)
N/C(=N\OC(=O)COc1ccc(Cl)cc1Cl)c1ccncc1	none (no result: PNC assembly inh, HPGD inh)
CC1=C(C(=O)OCc2ccccc2)C(c2ccc(C3CCCCC3)cc2)NC(=O)N1CCCCCC(=O)O (centres undefined)	none (no result: PNC assembly inh, HttQ103 aggreg)
O=C(COC(=O)C1COc2ccccc2O1)Nc1ccc2c(c1)CCC2 (centres undefined)	PNC assembly inh inconclusive
CN(CC(=O)NCc1ccncc1)S(=O)(=O)c1ccc2ccccc2c1	none (no result: PNC assembly inh, HttQ103 aggreg, HPGD inh, HTT ATP protect)
COc1ccc2ccc3c(c2c1)N=CC1(O3)N(C)c2ccccc2C1(C)C (centres undefined)	HttQ103 aggreg inconclusive, HPGD inh inconclusive, ALDH1A1 block 12.6µM
Nn1c(SCC(=O)Nc2ccc3c(c2)OCO3)nnc1-c1cccc(Cl)c1	none
CCOc1ccc(NC(=O)CN2CCN(CC(=O)Nc3cccc(F)c3)CC2)cc1	ALDH1A1 block 17.8µM
CCOC(=O)/C(C)=C1\NC(C)(C)Cc2ccccc21	HttQ103 aggreg inconclusive, HPGD inh 20µM, GoLoco inh red 28.2µM, ALDH1A1 block inconclusive (no result: HTT ATP protect)
c1ccc(-n2nnnc2SCc2cccc(CSc3nnnn3-c3ccccc3)n2)cc1	ALDH1A1 block 1.58µM
C[C@@H]1CC[C@H](O)/C=C/C(=O)O[C@H](C)CC[C@H](O)/C=C/C(=O)O1	none (no result: PNC assembly inh, HPGD inh, ALDH1A1 block)
COC(=O)c1ccc(C(NC(=O)OCc2ccccc2)/C(I)=C/[C@@H](C)C(=O)NCc2ccc(C)o2)cc1 (some centres undefined)	ALDH1A1 block 28µM (no result: PNC assembly inh, HttQ103 aggreg)
CC(/C=N\N1CCN(c2ccc(Cl)cc2)CC1)=C\c1ccccc1	HTT ATP protect 3.16µM
C/C(=N/NC(=O)c1ccoc1C)c1ccc(NC(=O)C2CCCC2)cc1	PNC assembly inh -87 (no result: HTT ATP protect)
CCN(CC(=O)NCc1ccc(F)cc1)C(=O)/C=C/c1ccco1	ALDH1A1 block inconclusive (no result: PNC assembly inh, HPGD inh)
CCCCc1nc2c(c3c1C[C@H](C)OC3)CN(C(=O)C1CC1)CC2	none (no result: PNC assembly inh, HttQ103 aggreg)
S=C(c1ccc(-c2ccc(Cl)cc2Cl)o1)N1CCCCC1	HPGD inh inconclusive, ALDH1A1 block 14.1µM
Cc1ccc(-c2csc(NC(=O)N3CCOCC3)n2)cc1	none (no result: PNC assembly inh, HPGD inh)
CCCCN1CCC[C@@H]1CNC(=O)c1cc(C#N)c2ccccc2c1OC	ALDH1A1 block inconclusive (no result: PNC assembly inh, HttQ103 aggreg)
COC(=O)c1c(NC(=O)CSc2nnnn2-c2ccccc2)sc2c1CCC(C(C)(C)C)C2 (centres undefined)	ALDH1A1 block 13µM
CC(=O)Nc1ccc(S(=O)(=O)NCC2CCC(C(=O)N3CCCCCC3)CC2)cc1 (centres undefined)	HPGD inh 7.08µM, ALDH1A1 block 22.4µM
COC(=O)CN1C(=O)C(O)(CC(=O)c2ccccc2)c2ccccc21 (centres undefined)	PNC assembly inh inconclusive, ALDH1A1 block 4.5µM
CCCn1c(C)nc2c(NCCCN(CC)CC)nc(C)nc21	none (no result: PNC assembly inh, HttQ103 aggreg)
Cc1ccc(CSCCNC(=O)CN(c2cc(C)ccc2C)S(C)(=O)=O)cc1	HttQ103 aggreg inconclusive, ALDH1A1 block inconclusive (no result: PNC assembly inh, HPGD inh)
CCCCCCCCCC(=O)NNC(=O)c1c(O)c2ccccc2n(CCC)c1=O	none (no result: PNC assembly inh, HPGD inh)
Cn1nc(SCC(=O)O)sc1=S	HPGD inh 14.1µM
NCCc1nnc(SCC(N)=O)o1	none
O=C(COC(=O)c1ccccc1)NCC1CCCO1 (centres undefined)	none
Cc1nc(-c2ccccc2)sc1C(=O)NN	ALDH1A1 block 4.5µM (no result: PNC assembly inh, HPGD inh)
CC[C@H](C)[C@@H](NC(=O)O[C@H]1C(=O)c2cc(OC)ccc2O[C@@H]1c1ccc(OC)c(Br)c1)C(=O)OC	HPGD inh inconclusive, HTT ATP protect inconclusive, ALDH1A1 block inconclusive (no result: PNC assembly inh, HttQ103 aggreg)
O=C(Nc1cccc2cccnc12)c1cccnc1	PNC assembly inh -85, HttQ103 aggreg inconclusive
O=C(NCC1COc2ccccc2O1)C1CCC(CNc2c(N3CCCCC3)c(=O)c2=O)CC1 (centres undefined)	PNC assembly inh inconclusive, HPGD inh 14.1µM
Cc1ccc(C)c(Cn2nnc3c(=O)[nH]c(C4CCCN(C(=O)C5CCCCC5)C4)nc32)c1 (centres undefined)	HPGD inh 6.31µM, ALDH1A1 block 12.6µM
COC(=O)CN(c1c(C)cccc1C)S(C)(=O)=O	PNC assembly inh -86.1
COc1ccc(-c2csc3c2[N+]2=CCC=C2C3=O)cc1	none (no result: PNC assembly inh, HttQ103 aggreg)
Cc1c(NS(=O)(=O)c2ccc(N(C)C3CCCCC3)c([N+](=O)[O-])c2)c(=O)n(-c2ccccc2)n1C	HttQ103 aggreg inconclusive, ALDH1A1 block inconclusive
O=C(COc1ncnc2sccc12)NC1CCS(=O)(=O)C1 (centres undefined)	none (no result: PNC assembly inh, HPGD inh)
Cc1nn(-c2ccccc2)c(C)c1C(=O)OCC(=O)NCc1ccco1	ALDH1A1 block 22.4µM
